Screening results: PubChem, National Center for Advancing Translational Sciences (NCATS)
Sampled rows, rich in hits. Any-hit rate of the full collection: about 21%.
DT40 TDP1 CPT – qHTS for Inhibitors of human tyrosyl-DNA phosphodiesterase 1 (TDP1): qHTS in cells in presence of CPT; chicken DT40 Tdp1-/-;hTDP1 cells + 20 nM CPT, ATP luminescence, 48 h; Potency, µM (top dose mostly 46.2 µM), for inactives: top-dose activity change, negative = growth inhibition, most hits filed as inhibitors; 420,000 tested, 12% active; AID 686979, 2013; note: potency is the fitted concentration of half-maximal effect; nearly all actives have a fitted effect of over 55% in size
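Chicken DT40 Tdp1-/- cells complemented with human TDP1, 400 cells/well, exposed to compounds plus 20 nM camptothecin for at least 48 h at 37 C; viability read as ATP content by CellTiter-Glo luminescence.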
RORg inh – qHTS for inhibitors of ROR gamma transcriptional activity; 310,000 tested, 5.4% active; AID 2551, 2010; Potency, µM (series often up to 53.6 µM), without a hit: at the highest dose activity change, negative = inhibition, hits mostly inhibitors; Nuclear receptor ROR-gamma (Mus musculus), P51450; Drosophila S2 Gal4-RORgamma UAS-luciferase reporter, 20 h; note: potency is the fitted concentration of half-maximal effect; nearly all actives have a fitted effect of over 60% in size
Target sequence (P51450 whole entry, looked up, the tested form may be a part): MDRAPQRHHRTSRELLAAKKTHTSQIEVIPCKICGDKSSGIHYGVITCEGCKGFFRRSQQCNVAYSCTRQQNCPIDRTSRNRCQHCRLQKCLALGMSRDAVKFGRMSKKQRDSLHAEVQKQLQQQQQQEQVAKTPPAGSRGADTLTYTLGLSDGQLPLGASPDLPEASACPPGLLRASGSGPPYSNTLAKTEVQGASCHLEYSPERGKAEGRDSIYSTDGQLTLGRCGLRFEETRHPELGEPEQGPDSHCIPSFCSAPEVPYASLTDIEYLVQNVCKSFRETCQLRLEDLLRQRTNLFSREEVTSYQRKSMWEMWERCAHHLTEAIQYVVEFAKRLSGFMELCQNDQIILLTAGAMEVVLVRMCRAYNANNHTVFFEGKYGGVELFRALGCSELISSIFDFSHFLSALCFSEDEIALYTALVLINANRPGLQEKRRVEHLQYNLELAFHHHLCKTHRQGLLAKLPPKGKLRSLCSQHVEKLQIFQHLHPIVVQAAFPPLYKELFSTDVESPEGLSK
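ROR gamma transcriptional activity was tracked as Gal4-UAS luciferase output in stably transfected Drosophila Schneider cells, with compound added 1 hr before 700 uM copper sulfate induction and a 20 hr ambient-temperature incubation.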
VP16 counter – VP16 counterscreen qHTS for inhibitors of ROR gamma transcriptional activity | AID 2546, 2010 | 310,000 tested, 3.5% active | Drosophila S2 Gal4-VP16 UAS-luciferase, luminescence, 20 h | Potency, µM (series often up to 53.6 µM), for inactives: at the top dose activity, negative = inhibition, hits mostly inhibitors;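 note: Gal4-VP16 expression switched on by copper sulfate through the metallothionein promoter; potency is the fitted concentration of half-maximal effect; nearly all actives have a fitted effect of over 50% in size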
TDP1 cell noCPT – qHTS for Inhibitors of human tyrosyl-DNA phosphodiesterase 1 (TDP1): qHTS in cells in absence of CPT. DT40 Tdp1-/- hTDP1 cells, no CPT, ATP luminescence, 48 h. Potency, µM (top dose mostly 46.2 µM), inactives show at the highest dose activity change, negative = growth inhibition, most hits filed as inhibitors. 420,000 tested, 15% active. AID 686978, 2013; note: potency is the fitted concentration of half-maximal effect; nearly all actives have a fitted effect of over 55% in size
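Chicken DT40 Tdp1-/- cells complemented with human TDP1, screened without camptothecin (DMSO vehicle only), 400 cells/well. Compounds pin-transferred, cells incubated at 37 °C for at least 48 hr. Growth read as ATP-dependent luminescence (CellTiter-Glo, 30 min at RT).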
ELG1 DNA repair – qHTS screen for small molecules that inhibit ELG1-dependent DNA repair in human embryonic kidney (HEK293T) cells expressing luciferase-tagged ELG1 | HEK293T ELG1-luciferase reporter, luminescence, 16 h; DNA damage induced by 5-fluorouridine | Potency, µM (series often up to 46.1 µM), for inactives: at the highest dose activity change, negative = inhibition, hits mostly inhibitors | 330,000 tested, 2.3% active | AID 504467, 2011; note: potency is the fitted concentration of half-maximal effect; nearly all actives have a fitted effect of over 55% in size
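HEK293T cells expressing luciferase-tagged ELG1 (2,000/well) received 5-Fluorouridine plus compound or DMSO for 16 hr at 37 °C. Luciferase was read by ONE-Glo luminescence after 30 min at room temperature.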
IL1B secr inh – qHTS for Inhibitors of Inflammasome Signaling: IL-1-beta AlphaLISA Primary Screen; 360,000 tested, 4.7% active; THP-1 LPS/ATP IL-1B secretion, AlphaLISA, 16 h; active compounds read low; activity change, % at 57.5 µM; in the data active = activity change below about -50%; inconclusive = mostly about -30% to -49%
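THP-1 cells pretreated 1 hr with compounds (up to 57.5 uM final), then stimulated with LPS (250 ng/mL final) plus ATP (1.25 mM final); secreted IL-1B measured by AlphaLISA after 16 hr, decreased signal indicating inhibition.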
* hit, by the source's call; ? = inconclusive; . = no result shown; [ ] = remark or other dose. Unless noted, calls come from the whole dose curve; as a rule, active = well fitted curve in the direction sought with a large enough effect; inconclusive = small, poorly fitted or top-dose-only effect, or another doubt; inactive = no such curve, though single readings can be large; an effect the other way counts as inactive or inconclusive. % is set by controls: 0 for no effect and ±100 for the full control effect.

SMILES	DT40 TDP1 CPT	RORg inh	VP16 counter	TDP1 cell noCPT	ELG1 DNA repair	IL1B secr inh
O=C1C2=C(Nc3ccccc3SC2c2ccccc2C(F)(F)F)c2ccccc21 (stereo unspecified)	5.8µM*	.	.	3.3µM*	.	.
CN1C(=O)NC2(O)C(=O)c3ccccc3C12O (stereo unspecified)	12µM*	-9%	-3%	10µM*	-2%	35
Cc1ccc(/C=C/c2onc(C)c2S(=O)(=O)N2CCC(C(=O)NCc3ccc(Cl)cc3)CC2)cc1	-30%	.	.	-17%	.	.
C=CCn1c(SCC(=O)Nc2sccc2C(N)=O)nc2sc(CC)cc2c1=O	?	-3%	-6%	26µM*	?	-30
Cc1c(C)n(Cc2ccccc2)c2ncnc(Cl)c12	15µM*	-9%	?	3.7µM*	-20%	-8
C=CCNC(=S)N1CCN(c2ncc3c(=O)c(C(=O)O)cn(CC)c3n2)CC1	?	-30%	1%	-28%	?	-15
CCOC(=O)c1c(C)oc2c1c(C=NCCC(=O)O)c(O)c1ccccc12	-1%	-33%	1%	-21%	17%	0
O=C(O)/C=C/C(=O)Nc1ccccc1SC(F)(F)C(F)(F)C(F)(F)F	?	1%	-22%	?	2%	-104*
CCOc1cc(/C=N/Nc2nc(-c3cccc(S(=O)(=O)N4CCCC4)c3)cs2)ccc1O	13µM*	?	10%	8.2µM*	21µM*	-83*
CC(=O)NCCNc1nc2cc(-c3ccccc3CO)sc2c(=O)n1C	2%	.	.	-15%	.	0
Cc1ccc(C(=O)N2CC(C)SC2=Nc2cccc(S(=O)(=O)N(C)C)c2)cc1 (stereo unspecified)	29µM*	?	19%	?	-17%	13
O=C(Nc1ccc(C(F)(F)F)cc1)N1CCC(N2CCCCC2)CC1	?	.	.	-20%	.	.
CCCCC(=O)N(C)c1c(CC)nc2c(OCCC3CCCCC3)cccn12	?	.	.	16µM*	.	-68*
COc1cc(S(=O)(=O)Nc2ccc(C)cc2)ccc1N=Cc1c(C)[nH]n(-c2ccc(C)cc2)c1=O	-23%	-1%	-10%	13µM*	-4%	-7
C#C[C@]1(OC(C)=O)CC[C@H]2[C@@H]3CCC4=CC(=O)CC[C@@H]4[C@H]3CC[C@@]21C	8.4µM*	?	1%	12µM*	.	.
Cc1ccc(NC(=O)c2sc3ncn(CC(=O)N4CCN(c5ccccn5)CC4)c(=O)c3c2C)cc1F	?	-3%	-6%	-17%	-3%	34
COc1cccc(NC(=O)CN(Cc2ccccc2)S(=O)(=O)c2ccc3nc(C)sc3c2)c1	?	.	.	26µM*	.	.
O=c1c2ccccc2nnn1Cc1ccc2ccccc2c1	14%	31%	16%	36%	?	-13
O=C(Cn1ccc(=O)[nH]c1=O)c1ccc([N+](=O)[O-])o1	5.2µM*	.	.	2.1µM*	.	?
Cc1ccccc1OCC(=O)N/N=C/c1cn(C)c2ccccc12	12%	?	-10%	-23%	-12%	13
Cc1cc(C)cc(CC(=O)N2CCC2(C)C(=O)NS(=O)(=O)c2cccc(F)c2)c1 (stereo unspecified)	-7%	.	.	-13%	.	6
COc1ccc(Cl)cc1Nc1ncnc2c1nc1n2CCCC1	12µM*	.	.	16µM*	.	.
Cc1ccc(OCC(=O)NNC(=O)CSc2ncc(C#N)c(N)n2)cc1	-12%	0.71µM*	?	-11%	-1%	5
Cc1ccccc1CN1C(=O)c2ccccc2S1(=O)=O	-14%	-1%	5%	-10%	-3%	-22
CC(C)(C)OC(=O)N1CCC(C(=O)N[C@H](C(=O)O)c2ccccc2)(c2ccccc2)CC1	-7%	27%	-2%	-11%	0%	-1
SMILES	DT40 TDP1 CPT	RORg inh	VP16 counter	TDP1 cell noCPT	ELG1 DNA repair	IL1B secr inh
O=C(Nc1ccc(Cl)cc1Cl)c1cccc(N2C(=O)C=CC2=O)c1	1µM*	4%	-4%	0.58µM*	-17%	0
COC(=O)c1ccc(NC(=O)CN(c2cccc(C(F)(F)F)c2)S(C)(=O)=O)cc1	23µM*	.	.	4.6µM*	.	.
COc1ccc(C(=O)CC(Nc2ccc([N+](=O)[O-])cc2)c2ccc(OC)cc2)cc1 (stereo unspecified)	?	-3%	3%[0.365 µM]	18µM*	-14%	-7
Cc1cccc(C)c1N(CC(=O)NC1CCCCC1)C(=O)c1csnn1	1%	1%	-1%	-4%	15%	33
CCN(CC)c1ccc(NC(=O)c2ccco2)cc1	-7%	?	?	-13%	?	-13
COc1cc(C(c2c(C)[nH][nH]c2=O)c2c(C)[nH][nH]c2=O)ccc1OC(C)C	12%	-11%	-7%	-23%	-2%	-70*
CCCS(=O)(=O)NC(=O)C1(C)CCCN(C(=O)CCc2cccs2)C1 (stereo unspecified)	-10%	.	.	-8%	.	16
CC(C)CN1Cc2ccccc2Oc2cc(Br)ccc2S1(=O)=O	?	.	.	?	1%	37
COc1ccc(Br)c(C(=O)Nc2ccc(F)cc2)c1	-7%	0%	4%	-5%	13%	-18
Cc1cccc(NC(=S)NC2CC3CCCC(C2)N3Cc2ccco2)c1 (stereo unspecified)	?	11µM*	?	-13%	4%	-16
O=C(NNC(=S)NC(=O)c1ccccc1)c1ccc(O)cc1	16µM*	?	?	9.2µM*	0%	48
Cn1ccsc1=NC(=O)c1ccccc1F	17%	?	14%	14%	?	7
CC(C)(C)c1ccc(NC(=O)C(=O)C2C(=O)Nc3ccccc32)cc1 (stereo unspecified)	?	2%	-11%	13µM*	12%	29
